# Data taken from the supplement of paper PMC12340641.
# Test system: HEK293FT dCK*-only
# Test: relative growth in counter assay (no AraC = 100%, AraC + DMSO = 0%); higher = more growth rescue independent of IKZF1
# Details: compound concentration: 5 uM; AraC concentration: 0.3 uM; overnight pretreatment + 4 days AraC
# How it was run: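 Counter assay in HEK293FT cells expressing dCK* alone (300/well, 384-well). Cells received 5 μM compound 2 h after seeding, then after overnight at 37 °C a nucleoside suicide substrate at 0.3 μM plus medium for 4 days. On day 5, Hoechst 33342-stained nuclei were counted by imaging. Relative growth was normalised per plate to wells without suicide substrate (100%) and substrate plus vehicle (0%).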
row,Compound,relative growth in counter assay
1,c1ccc2c(c1)Sc1ccccc1N2CC1CN2CCC1CC2 (configuration not stated) [levomequitazine],-5.25%
2,C[C@@]12C(=O)OC(=O)[C@]1(C)[C@H]1CC[C@@H]2O1 [cantharidin],3.7%
3,N#Cc1cn([C@@H]2O[C@H](CO)[C@@H](O)[C@H]2O)c2ncnc(N)c12 [toyocamycin],-34.2%
4,O=C(CCCN1CCC(n2c(=O)[nH]c3ccccc32)CC1)c1ccc(F)cc1 [benperidol],4.87%
5,O=C1c2ccccc2C(=O)c2ccccc21 [anthraquinone],0.57%
6,C[C@]12CCC3C(CC[C@]4(O)C[C@@H](O)CC[C@]34C=O)[C@@]1(O)CCC2C1=CC(=O)OC1 (some centres not stated) [Strophantidin],-32.9%
7,C=C1[C@@H](C)[C@H]2[C@H](Cc3ccccc3)NC(=O)[C@]23OC(=O)/C=C/[C@H](O)CCC[C@@H](C)C/C=C/[C@H]3[C@@H]1O [Cytochalasin B],-30.2%
8,NCC1(CC(=O)O)CCCCC1,-10.5%
9,CC[C@@]1(C2O[C@@H](C3O[C@@](O)(CO)[C@H](C)C[C@@H]3C)C[C@@H]2C)CC[C@H]([C@]2(C)CC[C@]3(C[C@H](O)[C@@H](C)[C@@H]([C@@H](C)[C@@H](OC)[C@H](C)C(=O)O)O3)O2)O1 (some centres not stated),-4.55%
10,N=C(Nc1ccccc1)Nc1ccccc1 [diphenylguanidine],-6.47%
11,C[C@H]1CCC/C=C/C2C[C@H](O)C[C@H]2[C@H](O)/C=C/C(=O)O1 (some centres not stated) [brefeldin-a],-32.6%
12,CCCCC1(C2CCCC2)Cc2cc(OCCCC(=O)O)c(Cl)c(Cl)c2C1=O (configuration not stated),2.86%
